Records with an inconclusive call do not appear. Entries that show only a call come without a potency. Active and inactive are the calls of the source. The call rests on the fitted dose curve; in most records, active means well fitted inhibition curve with a large enough effect; inconclusive means small, poorly fitted or top-dose-only effect; inactive means flat fitted curve, though single readings scatter.
Each compound was assayed against Calcium and integrin-binding protein 1 (Homo sapiens) (UniProt Q99828) (assay: Primary qHTS for Identification of Calcium Integrin Binding Protein 1 (CIB1) Competitor (AID 1508620;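 further: GST tagged CIB1 binding a fluorescein labelled alphaIIb integrin peptide tracer; top concentration of the series differs between compounds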)). Details: CIB1-GST / FITC-alphaIIb peptide fluorescence polarization; series mostly up to 114 µM.
Sequence of Calcium and integrin-binding protein 1 (Homo sapiens) (Q99828 whole entry, looked up): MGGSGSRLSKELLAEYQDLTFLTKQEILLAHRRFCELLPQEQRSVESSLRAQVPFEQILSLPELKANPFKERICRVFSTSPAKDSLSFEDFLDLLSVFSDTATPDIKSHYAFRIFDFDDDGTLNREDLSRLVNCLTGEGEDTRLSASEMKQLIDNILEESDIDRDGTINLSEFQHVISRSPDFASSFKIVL
In short: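 Fluorescence polarization competition: CIB1-GST (1 uM final) preincubated with compound 15 min at room temperature, then FITC-labeled alphaIIb peptide (100 nM final) added for another 15 min. Polarization read at Ex 480/Em 540.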

Row | SMILES | Potency
1 | CCC(=O)NC(c1cc(Cl)c2cccnc2c1O)C1CC1 (stereo not given) | inactive
2 | c1c[nH]c(CNc2ncnc3ccc(-c4ccoc4)cc23)n1 | inactive
3 | c1nc(NCC2CCCO2)c2ccc(-c3ccc4c(c3)OCO4)cc2n1 (stereo not given) | inactive
4 | O=C1CCc2cc([S+](=O)([O-])NC3CCOCC3)ccc2N1 | inactive
5 | Cc1ccc(OCCn2c(CCNC(=O)c3cccs3)nc3ccccc32)cc1 | inactive
6 | COc1cccc(C2c3c(ncn(-c4ccc5c(c4)OCO5)c3=N)Oc3ccc4ccccc4c32)c1 (stereo not given) | inactive
7 | CCC(=O)NC(c1cc(Cl)c2ccccc2c1O)C1CC1 (stereo not given) | inactive
8 | COc1cccc(-c2csc3ncnc(Sc4nnnn4C)c23)c1 | inactive
9 | COCc1nn2c(=O)cc(N3CCNCC3)nc2s1 | inactive
10 | Cc1cc(C)nc(NC(=S)N2CCN(c3ccc(Cl)c(Cl)c3Cl)CC2)c1 | inactive
11 | Cn1c2ccsc2c2ncn(Cc3ccccc3F)c(=O)c21 | inactive
12 | CC(=O)Nc1ccc(S(=O)(=O)N2CCN(S(=O)(=O)c3ccc4c(c3)OCCO4)CC2)cc1 | inactive
13 | O=C(NC1CCCc2c1cnn2-c1ccc(F)cc1F)c1ccccn1 (stereo not given) | inactive
14 | COc1cccc(C2c3c(ncn(-c4ccccc4Cl)c3=N)Oc3ccc4ccccc4c32)c1 (stereo not given) | inactive
15 | Cc1cc(C)nc(NC(=S)N2CCN(c3cccc4nccn34)CC2)c1 | inactive
16 | O=c1[nH]c2ccc(S(=O)(=O)N3CCN(S(=O)(=O)c4ccc5c(c4)OCCO5)CC3)cc2[nH]c1=O | inactive
17 | Cc1noc(C)c1-c1ccc2ncnc(NCC3CCCCN3C)c2c1 (stereo not given) | inactive
18 | O=C(Nc1ccc2ccccc2c1)Nc1nnc(-c2ccccc2)s1 | inactive
19 | Cc1cc(NS(=O)(=O)c2ccc(N(C)C(=O)Cc3ccc(Cl)c(Cl)c3)cc2)no1 | inactive
20 | Cc1ccc(NC(=O)CN2C(=O)N/C(=C\c3cccn3-c3ccc(C(=O)NS(C)(=O)=O)cc3)C2=O)cc1 | inactive

Row | SMILES | Potency
21 | CN(CC(=O)O)c1ncnc2ccc(-c3ccc4c(c3)OCO4)cc12 | inactive
22 | Cc1ccnc(NC(=S)N2CC3CN(c4cccc(C(F)(F)F)c4)CC3C2)c1 (stereo not given) | inactive
23 | Cc1ccc(NC(=O)Nc2nnc(-c3ccncc3)s2)cc1C | inactive
24 | Cc1c(C(=O)N(C)CC2CCCO2)[nH]c2c1C(=O)CC(c1ccco1)C2 (stereo not given) | inactive
25 | Cc1ccc(C(=O)Nc2ccc(N3CCOCC3)cc2)cc1 | inactive
26 | COc1cccc(C2=Nn3c(nnc3-c3ccc(OC)cc3OC)SC2)c1 | inactive
27 | Cc1ccc(C2=NN(CC(=O)N(C)C(C)c3ccco3)C(=O)C2)cc1 (stereo not given) | inactive
28 | Oc1ccc(CNc2ccccc2C(F)(F)F)c2cccnc12 | inactive
29 | Cc1ccc(N(C)S(=O)(=O)c2ccc3c(c2)CCC(=O)N3)cc1C | inactive
30 | O=C(CNC(=O)c1ccccc1)OC(C(=O)Nc1cc([N+](=O)[O-])ccc1F)c1ccccc1 (stereo not given) | inactive
31 | CN(C)[S+](=O)([O-])c1ccc(-c2cncc(NC(=O)c3cccs3)c2)cc1 | inactive
32 | Cc1cc(N[S+](=O)([O-])c2ccc(NC(=O)Cc3ccc4c(c3)CCO4)cc2)no1 | inactive
33 | CCOC(=O)c1ccc(-c2ccc3ncnc(NCc4ncc[nH]4)c3c2)o1 | inactive
34 | Cc1ccnc(NC(=S)N2CCN(c3cccc([N+](=O)[O-])c3)CC2)c1 | inactive
35 | O=S(=O)(Nc1cc(O)cc2cccnc12)c1ccc(Br)s1 | inactive
36 | NC(=O)C1CCN(c2nc(-c3ccc(Br)cc3)cs2)CC1 | inactive
37 | CCOc1ccc(CCNC(=O)c2cc3ccccc3n2Cc2cc(C)cc(C)n2)cc1OCC | inactive
38 | Cc1ccc(NCc2ccc(O)c3ncccc23)c(F)c1 | inactive
39 | O=C(Nc1cccc(C(F)(F)F)c1)c1cccs1 | inactive
40 | CCOC(=O)C1CCN(C(=O)C(C)(C)NC(=O)Nc2ccc3c(c2)CCC3)CC1 | inactive

Source: PubChem BioAssay (NCATS)
